Measurements taken from the supplement of paper PMC10849652.
About 8,800 targets were measured; listed, in parts, are those with a hit and a random draw of the rest. About 0.5% of all pairs of compound and target were hits.

Key:
Experiment in all cases: log2 fold change, soluble protein after heating vs DMSO (PISA); higher = thermal stabilisation; K562 lysate, 10 uM; active = over 0.2 and 3.5 SD of the protein, either way, in both replicates (recomputed)
erlotinib = compound: C#Cc1cccc(Nc2ncnc3cc(OCCOC)c(OCCOC)cc23)c1 [erlotinib]
Method in brief: (§1)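 Soluble protein was defined as the supernatant remaining after 21,000xg for 90 min, following pooling of heated aliquots and adjustment to 0.5% NP-40 at 4°C. Before that, crude K562 extract at 1 mg/mL protein in PBS pH 7.4 with 1 mM MgCl2 was treated with 10 μM compound for 30 min and heated for 3 min across 48°C-58°C. Quantification used TMTpro 16plex LC-MS/MS with channel sums equalised, and values are log-two fold changes in thermal stability relative to solvent controls from duplicates.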

[1] = compound: C/C(=N\NC(=O)C1=CC(=CC=C1)S(=O)(=O)N2CCOCC2)/C3=C(C=CC(=C3)Cl)O
Method in brief: as §1

[2] = compound: C1=CC(=CC=C1C2=NC3=C(N2)C=C(C=C3)C(=O)N)OC4=CC=C(C=C4)Cl
Method in brief: as §1

[3] = compound: C1=CC2=C(C=CC(=C2)/C=C\3/C(=O)NC(=NCC4=CC=CS4)S3)N=C1
Method in brief: as §1

[4] = compound: C1=CC2=NC=CN=C2C=C1/C=C/3\C(=O)NC(=O)S3
Method in brief: as §1

[5] = compound: C1=CC=C(C=C1)C2=NC(=C(N2)C3=CC=NC=C3)C4=CC(=C(C=C4)Cl)O
Method in brief: as §1

[6] = compound: C1=CC=C2C(=C1)C3=NNC4=CC=CC(=C43)C2=O
Method in brief: as §1

[7] = compound: C1CCN(C1)C(=O)NC2=CC=CC(=C2)NC3=NC=C(C(=N3)NCCC4=CN=CN4)Br
Method in brief: as §1

[8] = compound: C1CN(CCC1(CC2=CC=C(C=C2)Cl)N)C3=NC=NC4=C3C=CN4
Method in brief: as §1

IRAK-1-4 Inhibitor I = compound: C1COCCN1CCN2C3=CC=CC=C3N=C2NC(=O)C4=CC(=CC=C4)[N+](=O)[O-] [IRAK-1-4 Inhibitor I]
Method in brief: as §1

Measured: log2 fold change

PCF11 (UniProt O94913)
Sequence of UniProt O94913 (O94913 whole entry, looked up): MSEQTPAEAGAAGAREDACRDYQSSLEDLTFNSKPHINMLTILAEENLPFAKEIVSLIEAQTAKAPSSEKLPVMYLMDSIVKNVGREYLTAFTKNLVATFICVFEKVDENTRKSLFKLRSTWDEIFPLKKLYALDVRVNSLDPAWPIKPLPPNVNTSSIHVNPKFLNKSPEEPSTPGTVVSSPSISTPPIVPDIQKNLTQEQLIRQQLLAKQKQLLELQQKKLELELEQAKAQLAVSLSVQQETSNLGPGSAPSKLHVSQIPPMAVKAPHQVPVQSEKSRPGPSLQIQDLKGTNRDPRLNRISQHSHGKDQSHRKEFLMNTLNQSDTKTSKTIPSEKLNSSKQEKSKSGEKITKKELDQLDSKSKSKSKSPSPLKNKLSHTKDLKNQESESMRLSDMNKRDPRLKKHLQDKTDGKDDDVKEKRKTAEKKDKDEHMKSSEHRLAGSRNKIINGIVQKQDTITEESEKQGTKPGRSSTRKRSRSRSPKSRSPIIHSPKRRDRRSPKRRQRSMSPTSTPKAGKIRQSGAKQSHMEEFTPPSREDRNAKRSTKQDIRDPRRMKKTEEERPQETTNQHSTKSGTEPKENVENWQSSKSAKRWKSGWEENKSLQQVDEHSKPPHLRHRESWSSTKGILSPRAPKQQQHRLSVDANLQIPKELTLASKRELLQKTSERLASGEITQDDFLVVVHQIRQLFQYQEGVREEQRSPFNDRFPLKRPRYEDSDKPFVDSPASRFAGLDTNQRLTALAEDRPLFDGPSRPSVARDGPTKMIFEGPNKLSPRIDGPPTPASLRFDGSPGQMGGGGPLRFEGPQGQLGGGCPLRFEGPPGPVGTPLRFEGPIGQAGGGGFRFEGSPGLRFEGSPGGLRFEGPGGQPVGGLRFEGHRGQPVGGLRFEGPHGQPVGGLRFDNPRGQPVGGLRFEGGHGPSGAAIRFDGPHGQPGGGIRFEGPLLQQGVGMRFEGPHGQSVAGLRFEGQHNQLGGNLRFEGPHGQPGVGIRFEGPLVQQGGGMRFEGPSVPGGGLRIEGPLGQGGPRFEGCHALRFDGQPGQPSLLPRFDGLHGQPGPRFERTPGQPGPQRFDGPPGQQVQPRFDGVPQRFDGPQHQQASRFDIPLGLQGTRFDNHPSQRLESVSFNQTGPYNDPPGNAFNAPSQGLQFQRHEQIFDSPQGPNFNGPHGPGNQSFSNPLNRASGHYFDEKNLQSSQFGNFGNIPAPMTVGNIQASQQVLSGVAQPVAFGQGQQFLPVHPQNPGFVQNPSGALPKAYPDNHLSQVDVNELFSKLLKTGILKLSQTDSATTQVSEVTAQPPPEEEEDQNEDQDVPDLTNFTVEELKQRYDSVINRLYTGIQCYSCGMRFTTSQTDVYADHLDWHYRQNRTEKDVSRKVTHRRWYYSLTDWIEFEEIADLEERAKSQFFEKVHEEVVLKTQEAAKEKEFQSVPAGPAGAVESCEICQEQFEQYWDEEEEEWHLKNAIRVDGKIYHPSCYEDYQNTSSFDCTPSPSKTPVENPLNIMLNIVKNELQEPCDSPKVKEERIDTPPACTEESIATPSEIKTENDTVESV
inactive: erlotinib 0.031 | [1] -0.063 | [2] 0.014 | [3] 0.008 | [4] -0.044 | [5] -0.025 | [6] -0.028 | [7] 0.005 | [8] 0.005 | IRAK-1-4 Inhibitor I -0.017

PDF (UniProt Q9HBH1)
inactive: erlotinib 0.033 | [1] 0.07 | [2] -0.072 | [3] 0.005 | [4] -0.066 | [5] 0.066 | [6] -0.013 | [7] 0.047 | [8] -0.063 | IRAK-1-4 Inhibitor I 0.055

PIKFYVE (UniProt Q9Y2I7)
inactive: erlotinib -0.026 | [1] -0.008 | [2] -0.01 | [3] 0.005 | [4] -0.011 | [5] 0.03 | [6] -0.034 | [7] -0.039 | [8] 0.035 | IRAK-1-4 Inhibitor I -0.004

PIK3R1 (UniProt P27986)
inactive: erlotinib -0.027 | [1] -0.4 | [2] 0.008 | [3] 0.069 | [5] 0.076 | [6] 0.089 | [7] -0.015 | [8] 0 | IRAK-1-4 Inhibitor I 0.1
active: [4] 0.348

PCYT1B (UniProt Q9Y5K3)
inactive: erlotinib -0.016 | [1] 0.015 | [2] -0.006 | [3] 0.046 | [4] -0.03 | [5] 0.002 | [6] 0.044 | [7] -0.041 | [8] -0.032 | IRAK-1-4 Inhibitor I -0.023

PPP1R8 (UniProt Q12972)
inactive: erlotinib 0.002 | [1] -0.032 | [2] 0.029 | [3] 0.002 | [4] -0.012 | [5] 0.008 | [6] 0.007 | [7] -0.009 | [8] 0.02 | IRAK-1-4 Inhibitor I 0.008

PTP4A1 (UniProt Q93096)
Sequence of UniProt Q93096 (Q93096 whole entry, looked up): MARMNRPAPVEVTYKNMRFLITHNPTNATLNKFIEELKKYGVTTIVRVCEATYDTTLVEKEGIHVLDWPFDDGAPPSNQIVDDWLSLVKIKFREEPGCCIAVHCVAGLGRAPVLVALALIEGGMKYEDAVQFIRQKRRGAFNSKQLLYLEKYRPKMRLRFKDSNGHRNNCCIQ
inactive: erlotinib -0.005 | [1] 0.01 | [2] 0.014 | [3] -0.001 | [4] -0.013 | [5] -0.022 | [6] -0.086 | [7] 0.05 | [8] -0.066 | IRAK-1-4 Inhibitor I -0.014

PWP1 (UniProt Q13610)
inactive: erlotinib -0.02 | [1] -0.025 | [2] 0.045 | [3] 0.057 | [4] 0.007 | [5] 0 | [6] 0.031 | [7] 0.008 | [8] -0.032 | IRAK-1-4 Inhibitor I 0.005

PUS3 (UniProt Q9BZE2)
inactive: erlotinib -0.014 | [1] 0.043 | [2] -0.028 | [3] -0.048 | [4] 0.048 | [5] -0.006 | [6] -0.064 | [7] -0.028 | [8] 0.097 | IRAK-1-4 Inhibitor I -0.058

PIP4K2B (UniProt P78356)
inactive: erlotinib 0.038 | [1] -0.193 | [2] -0.021 | [3] 0.012 | [4] 0.096 | [5] 0.067 | [6] 0.013 | [7] 0.032 | [8] -0.02 | IRAK-1-4 Inhibitor I -0.019

PHOSPHO2 (UniProt Q8TCD6)
inactive: erlotinib -0.018 | [1] -0.225 | [2] 0.046 | [3] -0.032 | [4] -0.027 | [5] -0.002 | [6] 0.072 | [7] 0.224 | [8] -0.16 | IRAK-1-4 Inhibitor I -0.014

PIP4K2A (UniProt P48426)
Sequence of UniProt P48426 (P48426 whole entry, looked up): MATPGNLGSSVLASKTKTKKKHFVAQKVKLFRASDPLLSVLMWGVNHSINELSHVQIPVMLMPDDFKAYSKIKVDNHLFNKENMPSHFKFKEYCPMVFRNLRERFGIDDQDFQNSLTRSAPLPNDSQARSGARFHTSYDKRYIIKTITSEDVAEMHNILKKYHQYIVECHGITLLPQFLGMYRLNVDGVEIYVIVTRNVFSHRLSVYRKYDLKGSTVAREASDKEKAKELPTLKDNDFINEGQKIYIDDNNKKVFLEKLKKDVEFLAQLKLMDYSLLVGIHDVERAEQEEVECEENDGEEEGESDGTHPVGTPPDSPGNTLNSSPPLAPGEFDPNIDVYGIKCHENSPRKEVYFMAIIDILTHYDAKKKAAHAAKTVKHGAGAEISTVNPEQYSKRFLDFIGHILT
active: [1] -0.239
inactive: erlotinib -0.04 | [2] 0.032 | [3] 0.001 | [4] 0.225 | [5] 0.135 | [6] 0.105 | [7] 0.103 | [8] -0.006 | IRAK-1-4 Inhibitor I -0.007

PFKFB2 (UniProt O60825)
Sequence of UniProt O60825 (O60825 whole entry, looked up): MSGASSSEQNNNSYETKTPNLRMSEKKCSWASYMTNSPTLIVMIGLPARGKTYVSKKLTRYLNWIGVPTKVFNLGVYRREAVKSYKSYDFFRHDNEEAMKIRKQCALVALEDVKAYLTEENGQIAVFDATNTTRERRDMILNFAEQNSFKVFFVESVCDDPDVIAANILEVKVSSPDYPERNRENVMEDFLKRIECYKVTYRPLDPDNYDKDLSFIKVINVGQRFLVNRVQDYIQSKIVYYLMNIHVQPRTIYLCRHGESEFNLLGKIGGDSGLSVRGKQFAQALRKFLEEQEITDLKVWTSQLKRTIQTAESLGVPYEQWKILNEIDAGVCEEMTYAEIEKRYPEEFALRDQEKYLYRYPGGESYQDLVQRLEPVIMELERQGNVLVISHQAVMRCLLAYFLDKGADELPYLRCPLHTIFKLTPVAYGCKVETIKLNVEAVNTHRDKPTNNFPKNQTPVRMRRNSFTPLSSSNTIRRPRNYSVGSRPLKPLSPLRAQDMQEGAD
inactive: erlotinib -0.007 | [1] -0.012 | [2] 0.03 | [3] -0.004 | [4] 0.005 | [5] -0.02 | [6] 0.02 | [7] -0.004 | [8] 0.002 | IRAK-1-4 Inhibitor I -0.001

PRPH isoform 2 (UniProt P41219)
Sequence of UniProt P41219 (P41219 whole entry, looked up): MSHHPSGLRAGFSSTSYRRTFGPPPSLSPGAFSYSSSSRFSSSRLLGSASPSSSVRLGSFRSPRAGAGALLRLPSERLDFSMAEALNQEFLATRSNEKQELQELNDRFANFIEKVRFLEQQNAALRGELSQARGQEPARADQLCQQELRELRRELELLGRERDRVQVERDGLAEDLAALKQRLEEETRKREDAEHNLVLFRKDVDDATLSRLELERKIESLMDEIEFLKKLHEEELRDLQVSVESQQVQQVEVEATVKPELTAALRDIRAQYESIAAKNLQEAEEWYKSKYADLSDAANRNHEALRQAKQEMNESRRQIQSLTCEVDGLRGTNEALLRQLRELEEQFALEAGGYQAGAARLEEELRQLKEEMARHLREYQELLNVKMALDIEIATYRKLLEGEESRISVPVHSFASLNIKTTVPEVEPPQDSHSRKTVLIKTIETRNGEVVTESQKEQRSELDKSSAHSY
inactive: erlotinib -0.007 | [1] 0.042 | [2] -0.025 | [3] -0.032 | [4] 0.066 | [5] -0.001 | [6] -0.114 | [7] 0.072 | [8] -0.005 | IRAK-1-4 Inhibitor I -0.011

PLIN2 (UniProt Q99541)
inactive: erlotinib 0.013 | [1] 0.024 | [2] -0.093 | [3] 0.004 | [4] 0.028 | [5] -0.015 | [6] -0.045 | [7] 0.021 | [8] -0.042 | IRAK-1-4 Inhibitor I 0

PPIL2 (UniProt Q13356)
inactive: erlotinib -0.03 | [1] 0.02 | [2] 0.007 | [3] 0.021 | [4] -0.002 | [5] 0.039 | [6] -0.045 | [7] -0.036 | [8] 0.003 | IRAK-1-4 Inhibitor I -0.016

PELO (UniProt Q9BRX2)
inactive: erlotinib 0 | [1] -0.047 | [2] -0.058 | [3] -0.014 | [4] -0.002 | [5] 0 | [6] -0.038 | [7] -0.021 | [8] -0.049 | IRAK-1-4 Inhibitor I 0

PHKB isoform 3 (UniProt Q93100)
inactive: erlotinib -0.053 | [1] -0.049 | [2] 0 | [3] 0.044 | [4] 0.082 | [5] 0.036 | [6] 0.142 | [7] 0.038 | [8] 0.01 | IRAK-1-4 Inhibitor I 0.006

PRPF38A (UniProt Q8NAV1)
inactive: erlotinib -0.012 | [1] -0.016 | [2] 0.049 | [3] -0.025 | [4] 0.044 | [5] 0.05 | [6] 0.042 | [7] 0.005 | [8] -0.018 | IRAK-1-4 Inhibitor I 0.057

PGRMC1 (UniProt O00264)
Sequence of UniProt O00264 (O00264 whole entry, looked up): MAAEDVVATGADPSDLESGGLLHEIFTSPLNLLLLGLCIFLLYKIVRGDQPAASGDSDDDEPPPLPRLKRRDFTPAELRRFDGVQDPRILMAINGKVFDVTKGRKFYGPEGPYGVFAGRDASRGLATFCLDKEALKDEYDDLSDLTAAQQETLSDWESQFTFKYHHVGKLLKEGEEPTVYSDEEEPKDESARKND
inactive: erlotinib -0.032 | [1] -0.378 | [2] 0.025 | [3] -0.029 | [4] 0.003 | [5] 0.018 | [6] -0.004 | [7] 0.008 | [8] 0.013 | IRAK-1-4 Inhibitor I -0.005

PTPN6 isoform 4 (UniProt P29350)
inactive: erlotinib 0.054 | [1] 0.097 | [2] -0.03 | [3] -0.05 | [4] 0.047 | [5] 0.04 | [6] 0.033 | [7] -0.078 | [8] -0.224 | IRAK-1-4 Inhibitor I -0.073

PRKCSH (UniProt K7ELL7)
inactive: erlotinib -0.01 | [1] -0.124 | [2] 0.004 | [3] -0.056 | [4] 0 | [5] -0.036 | [6] -0.061 | [7] -0.096 | [8] -0.038 | IRAK-1-4 Inhibitor I -0.039

PDCD6IP isoform 2 (UniProt Q8WUM4)
inactive: erlotinib 0.027 | [1] 0.046 | [2] 0.009 | [3] 0.01 | [4] -0.02 | [5] 0.007 | [6] -0.007 | [7] 0.002 | [8] 0.007 | IRAK-1-4 Inhibitor I -0.002

PLA2G4B isoform 6 (UniProt P0C869)
inactive: erlotinib 0.099 | [1] 0.064 | [2] 0.048 | [3] -0.099 | [4] 0.023 | [5] 0.062 | [6] -0.021 | [7] -0.011 | [8] 0.026 | IRAK-1-4 Inhibitor I 0.065

PDAP1 (UniProt Q13442)
Sequence of UniProt Q13442 (Q13442 whole entry, looked up): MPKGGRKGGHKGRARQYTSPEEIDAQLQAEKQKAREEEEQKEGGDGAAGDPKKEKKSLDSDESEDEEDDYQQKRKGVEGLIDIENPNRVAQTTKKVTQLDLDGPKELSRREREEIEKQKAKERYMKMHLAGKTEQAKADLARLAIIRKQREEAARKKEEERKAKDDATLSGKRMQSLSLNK
inactive: erlotinib -0.01 | [1] -0.022 | [2] 0.02 | [3] -0.005 | [4] 0.001 | [5] -0.007 | [6] 0.023 | [7] 0.016 | [8] -0.012 | IRAK-1-4 Inhibitor I 0.026

PUM1 isoform 3 (UniProt Q14671)
inactive: erlotinib -0.025 | [1] 0.051 | [2] 0.06 | [3] -0.028 | [4] 0.02 | [5] -0.052 | [6] -0.033 | [7] 0.01 | [8] 0.013 | IRAK-1-4 Inhibitor I 0.011

PPCDC (UniProt Q96CD2)
Sequence of UniProt Q96CD2 (Q96CD2 whole entry, looked up): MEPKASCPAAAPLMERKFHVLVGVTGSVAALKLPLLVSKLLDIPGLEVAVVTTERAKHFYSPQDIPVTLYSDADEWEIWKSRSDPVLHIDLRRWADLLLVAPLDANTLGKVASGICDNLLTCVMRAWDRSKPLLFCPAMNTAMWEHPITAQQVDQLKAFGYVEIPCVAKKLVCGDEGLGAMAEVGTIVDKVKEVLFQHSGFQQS
inactive: erlotinib -0.019 | [1] 0.075 | [2] 0.033 | [3] -0.115 | [4] 0.004 | [5] 0.002 | [6] -0.115 | [7] -0.05 | [8] 0.084 | IRAK-1-4 Inhibitor I 0.023

PIP4K2C (UniProt Q8TBX8)
Sequence of UniProt Q8TBX8 (Q8TBX8 whole entry, looked up): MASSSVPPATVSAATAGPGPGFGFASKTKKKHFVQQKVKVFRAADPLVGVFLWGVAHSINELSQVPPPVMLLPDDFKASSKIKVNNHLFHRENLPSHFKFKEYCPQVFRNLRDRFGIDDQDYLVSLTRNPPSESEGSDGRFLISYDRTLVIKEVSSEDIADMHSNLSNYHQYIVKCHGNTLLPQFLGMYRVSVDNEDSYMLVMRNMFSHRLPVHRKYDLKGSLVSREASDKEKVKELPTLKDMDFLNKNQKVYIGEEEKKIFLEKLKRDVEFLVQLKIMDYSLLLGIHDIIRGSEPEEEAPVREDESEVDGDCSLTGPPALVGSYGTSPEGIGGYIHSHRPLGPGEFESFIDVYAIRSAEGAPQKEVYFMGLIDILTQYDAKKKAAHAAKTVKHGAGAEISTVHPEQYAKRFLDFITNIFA
inactive: erlotinib 0.104 | [1] -0.289 | [2] 0.033 | [3] 0.004 | [5] 0.137 | [6] 0.127 | [7] 0.231 | [8] -0.055 | IRAK-1-4 Inhibitor I -0.005
active: [4] 0.496

PREP (UniProt P48147)
Sequence of UniProt P48147 (P48147 whole entry, looked up): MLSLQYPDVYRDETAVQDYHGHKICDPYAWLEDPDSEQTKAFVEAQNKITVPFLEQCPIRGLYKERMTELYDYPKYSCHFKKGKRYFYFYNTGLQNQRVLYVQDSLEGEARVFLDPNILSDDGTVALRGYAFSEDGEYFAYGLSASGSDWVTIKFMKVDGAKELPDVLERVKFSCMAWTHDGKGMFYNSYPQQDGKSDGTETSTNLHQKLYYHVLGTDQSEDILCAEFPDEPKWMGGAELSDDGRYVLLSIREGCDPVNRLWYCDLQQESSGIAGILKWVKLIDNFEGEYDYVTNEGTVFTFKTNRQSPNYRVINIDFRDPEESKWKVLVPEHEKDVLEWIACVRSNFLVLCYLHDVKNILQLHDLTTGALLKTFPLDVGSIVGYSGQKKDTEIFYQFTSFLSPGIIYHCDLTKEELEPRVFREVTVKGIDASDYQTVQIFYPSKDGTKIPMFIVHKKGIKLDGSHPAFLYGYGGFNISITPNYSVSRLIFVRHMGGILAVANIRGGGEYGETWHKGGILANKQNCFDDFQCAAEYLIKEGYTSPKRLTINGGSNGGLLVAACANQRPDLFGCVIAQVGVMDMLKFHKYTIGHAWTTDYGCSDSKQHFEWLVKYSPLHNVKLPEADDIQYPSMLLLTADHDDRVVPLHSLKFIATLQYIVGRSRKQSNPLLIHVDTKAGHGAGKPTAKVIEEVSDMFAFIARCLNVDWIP
inactive: erlotinib 0.026 | [1] -0.016 | [2] 0.028 | [3] -0.007 | [4] -0.002 | [5] 0.002 | [6] -0.002 | [7] -0.024 | [8] 0.014 | IRAK-1-4 Inhibitor I -0.007
